The test system of experiment [1] is Wnt5a (protein binding on small-molecule microarray). In words: small molecules binding Wnt5a protein – biophysical, small-molecule microarray, 635/667 nm fluorescence, primary screen (AID 1142).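 Also: fluorescence read at 667 nm with signal to noise per printed feature.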 To be noted: 635 nm fluorescence, higher = more signal.
The nature of experiment [2]: ATP-based viability of Huh7 replicon cells – cell-based, CellTiter-Glo luminescence, basal, 48 h, cytotoxicity control for HCV replication inhibitor project, primary screen (AID 1143).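 Also: Huh7 hepatoma cells carrying a hepatitis C replication reporter with no stimulus; test concentration not given here.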 To be noted: higher = more signal, called active from +8 up or from −8 down.
Experiment [3] is described as follows: Pseudomonas biofilm growth suppression – PAO1 strain, BacTiter-Glo luminescence, LB-PBS, primary screen (AID 1144). As to conditions: P. aeruginosa PAO1 biofilm, 12 h, higher = more signal.
Experiment [4] can be described thus: basal CRE-LacZ reporter activity in PC12 – cell-based, unstimulated, primary screen (AID 1145). As to conditions: no forskolin, luminescence, 4.5 h, higher = more signal, called active from +8 up or from −8 down.
Experiment [5] is described as follows: forskolin-driven CRE-LacZ activity in PC12 – cell-based, CRE-LacZ reporter, forskolin-stimulated, primary screen (AID 1146).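 Also: PC12 cells with 6xCRE LacZ reporter stimulated by forskolin 10 µM; beta-galactosidase reporter signal reflecting CREB driven transcription.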 As to conditions: luminescence, 4.5 h, higher = more signal, called active from +8 up or from −8 down.
Experiment [6] deals with Streptavidin (Streptomyces avidinii) (UniProt P22629). In words: compounds binding control protein streptavidin – biophysical, small-molecule microarray, 635/667 nm fluorescence, artefact control for SMM compound annotation, primary screen (AID 1147).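 Also: signal reflects streptavidin binding to arrayed compounds as a control protein.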 As to conditions: higher = more signal.
Sequence of Streptavidin (Streptomyces avidinii) (P22629 whole entry, looked up): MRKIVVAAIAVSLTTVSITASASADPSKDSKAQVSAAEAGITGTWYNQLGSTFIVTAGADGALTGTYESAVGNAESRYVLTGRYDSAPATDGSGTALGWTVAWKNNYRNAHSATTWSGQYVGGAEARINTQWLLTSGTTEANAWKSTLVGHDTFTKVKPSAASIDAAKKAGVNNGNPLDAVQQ
The nature of experiment [7]: probe aInhba binding on compound microarray – biochemical, small-molecule microarray, 635/667 nm fluorescence, primary screen (AID 1148).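 Also: score merges 667nm spot fluorescence with signal-to-noise for antibody binding to printed compounds.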 To be noted: higher = more signal.
Experiment [8] deals with Torsin-1A (Homo sapiens) (UniProt O14656). In words: TOR1A wild-type binding on microarray – cell lysate, small-molecule microarray, lysate, 635/667 nm, primary screen (AID 1149). As to conditions: COS7 hTOR1A-WT lysate, 635 nm fluorescence, higher = more signal.
Sequence of Torsin-1A (Homo sapiens) (O14656 whole entry, looked up): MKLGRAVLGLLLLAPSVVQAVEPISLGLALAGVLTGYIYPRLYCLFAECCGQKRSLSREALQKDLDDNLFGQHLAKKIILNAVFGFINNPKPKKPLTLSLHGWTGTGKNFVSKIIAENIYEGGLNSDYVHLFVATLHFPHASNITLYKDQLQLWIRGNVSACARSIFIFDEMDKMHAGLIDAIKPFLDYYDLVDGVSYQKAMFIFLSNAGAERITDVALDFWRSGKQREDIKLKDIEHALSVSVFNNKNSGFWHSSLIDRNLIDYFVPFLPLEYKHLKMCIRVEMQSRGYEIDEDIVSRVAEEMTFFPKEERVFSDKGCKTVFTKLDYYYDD
Experiment [9] shares this target. Briefly: torsin A mutant lysate binding on microarrays – cell lysate, small-molecule microarray, COS7 lysate, 635/667 nm fluorescence, primary screen (AID 1150).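 Also: score pools 667 nm emission and signal to noise measuring lysate protein binding.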 To be noted: COS7 hTOR1A mutant lysate, 635 nm fluorescence, higher = more signal.
The subject of experiment [10] is Sonic hedgehog protein (Shh). In words: Sonic hedgehog microarray binding compounds – biochemical, small-molecule microarray, 635/667 nm fluorescence, primary screen (AID 1151).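 Also: Shh protein binding to compounds spotted on small-molecule microarray slides; score combines spot fluorescence intensity with signal-to-noise across triplicate slides.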 As to conditions: 635 nm fluorescence, higher = more signal.
Experiment [11] can be described thus: optical density shifts of acrAB sulA E. coli – strain DRC41, OD650, 48 h, E. coli filamentation inducer project, primary screen (AID 1152).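 Also: E. coli MC1000 strain DRC41 lacking acrAB efflux pump and sulA.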 As to conditions: higher = more signal, called active from +8 up or from −8 down.
Experiment [12] is described as follows: probe aLefty1 binding on compound microarray – biochemical, small-molecule microarray, 635/667 nm fluorescence, primary screen (AID 1153).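 Also: score merges spot fluorescence with signal-to-noise ratio from the scanned slide images.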 As to conditions: higher = more signal.
Experiment [13] is described as follows: plasmodial surface anion channel blockers, osmotic lysis – cell-based, P. falciparum Indochina, OD700, 1 h, primary screen (AID 1154). To be noted: P. falciparum Indochina infected RBC osmotic lysis, higher = more signal, called active from +8 up or from −8 down.
A short description of experiment [14]: plasmodial surface anion channel blockers, osmotic lysis – cell-based, P. falciparum Indochina, OD700, 2 h, primary screen (AID 1155).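 Also: lysis reports solute entry through the parasite surface anion channel PSAC.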 As to conditions: P. falciparum Indochina infected erythrocytes, higher = more signal, called active from +8 up or from −8 down.
Experiment [15] is described as follows: changes in parasitized red cell lysis, either direction – P. falciparum Indochina, OD700, 3 h, PSAC antagonist project, primary screen (AID 1156). As to conditions: P. falciparum-infected erythrocytes, osmotic lysis, higher = more signal, called active from +8 up or from −8 down.
Experiment [16] in a line: plasmodial surface anion channel blockers, osmotic lysis – cell-based, P. falciparum Indochina, OD700, 18 h, primary screen (AID 1157). As to conditions: P. falciparum Indochina infected erythrocytes, osmotic lysis OD700, 18 h; higher = more signal, called active from +8 up or from −8 down.
Experiment [17] in a line: S6 kinase pathway phospho-S6 level changes – cell-based, A549, cytoblot, luminescence, serum-stimulated, primary screen (AID 1158).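 Also: serum-stimulated A549 lung adenocarcinoma cells; signal is phosphorylated S6 detected by cytoblot immunostaining with HRP secondary.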 To be noted: 5 h, higher = more signal.
Experiment [18] concerns the target NADPH oxidase 2 (Homo sapiens) (UniProt P04839). Briefly: compounds shifting NOX2 Amplex Red fluorescence – cell-based, HEK293-NOX2, PMA-stimulated, NOX inhibitor project, primary screen (AID 1159). Also: test concentration not given here. To be noted: 45 min, higher = more signal, called active from +8 up or from −8 down.
In experiment [19] the target is NADPH oxidase 4 (Homo sapiens) (UniProt Q9NPH5). In words: compounds shifting NOX4 Amplex Red fluorescence – cell-based, HEK293-NOX4, tetracycline-induced, NOX inhibitor project, primary screen (AID 1160). As to conditions: HEK293-NOX4, Amplex Red H2O2 fluorescence, 45 min; higher = more signal, called active from +8 up or from −8 down.
Sequence of NADPH oxidase 4 (Homo sapiens) (Q9NPH5 whole entry, looked up): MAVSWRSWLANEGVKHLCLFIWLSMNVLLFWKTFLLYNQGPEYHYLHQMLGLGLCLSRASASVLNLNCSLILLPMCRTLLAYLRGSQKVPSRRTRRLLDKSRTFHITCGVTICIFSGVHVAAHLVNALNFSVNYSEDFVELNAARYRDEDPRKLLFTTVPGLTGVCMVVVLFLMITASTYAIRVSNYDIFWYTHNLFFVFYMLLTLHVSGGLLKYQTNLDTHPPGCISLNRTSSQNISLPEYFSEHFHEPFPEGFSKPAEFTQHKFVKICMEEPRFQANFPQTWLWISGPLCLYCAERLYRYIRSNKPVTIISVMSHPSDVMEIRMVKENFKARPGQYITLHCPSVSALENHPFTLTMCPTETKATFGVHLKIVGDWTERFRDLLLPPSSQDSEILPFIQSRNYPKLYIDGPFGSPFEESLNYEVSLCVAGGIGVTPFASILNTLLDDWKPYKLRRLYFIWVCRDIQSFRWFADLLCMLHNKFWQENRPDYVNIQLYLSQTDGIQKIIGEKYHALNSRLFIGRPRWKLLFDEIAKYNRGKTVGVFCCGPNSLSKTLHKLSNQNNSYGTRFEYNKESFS
Experiment [20] concerns the target NADPH oxidase 5 (Homo sapiens) (UniProt Q96PH1). In words: compounds shifting NOX5 Amplex Red fluorescence – cell-based, HEK293-NOX5, NOX inhibitor project, primary screen (AID 1161). As to conditions: HEK293-NOX5, ionomycin, 45 min, higher = more signal.

The source made the active and inactive calls. Unless noted, no rule for the calls is given here.

Sequence of NADPH oxidase 2 (Homo sapiens) (P04839 whole entry, looked up): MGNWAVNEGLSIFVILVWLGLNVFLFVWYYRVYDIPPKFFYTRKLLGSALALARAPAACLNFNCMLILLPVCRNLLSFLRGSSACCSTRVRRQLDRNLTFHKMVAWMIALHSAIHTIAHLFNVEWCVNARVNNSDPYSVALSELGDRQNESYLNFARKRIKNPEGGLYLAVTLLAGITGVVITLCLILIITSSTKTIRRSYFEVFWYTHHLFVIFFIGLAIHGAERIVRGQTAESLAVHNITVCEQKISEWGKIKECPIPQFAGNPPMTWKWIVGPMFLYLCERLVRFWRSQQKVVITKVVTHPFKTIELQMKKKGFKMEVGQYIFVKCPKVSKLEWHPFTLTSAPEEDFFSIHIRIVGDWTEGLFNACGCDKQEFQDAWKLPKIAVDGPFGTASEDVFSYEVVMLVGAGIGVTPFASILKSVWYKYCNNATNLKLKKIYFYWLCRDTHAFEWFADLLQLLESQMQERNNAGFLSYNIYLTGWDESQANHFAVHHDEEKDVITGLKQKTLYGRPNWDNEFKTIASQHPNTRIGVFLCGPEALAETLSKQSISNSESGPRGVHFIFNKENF
Sequence of NADPH oxidase 5 (Homo sapiens) (Q96PH1 whole entry, looked up): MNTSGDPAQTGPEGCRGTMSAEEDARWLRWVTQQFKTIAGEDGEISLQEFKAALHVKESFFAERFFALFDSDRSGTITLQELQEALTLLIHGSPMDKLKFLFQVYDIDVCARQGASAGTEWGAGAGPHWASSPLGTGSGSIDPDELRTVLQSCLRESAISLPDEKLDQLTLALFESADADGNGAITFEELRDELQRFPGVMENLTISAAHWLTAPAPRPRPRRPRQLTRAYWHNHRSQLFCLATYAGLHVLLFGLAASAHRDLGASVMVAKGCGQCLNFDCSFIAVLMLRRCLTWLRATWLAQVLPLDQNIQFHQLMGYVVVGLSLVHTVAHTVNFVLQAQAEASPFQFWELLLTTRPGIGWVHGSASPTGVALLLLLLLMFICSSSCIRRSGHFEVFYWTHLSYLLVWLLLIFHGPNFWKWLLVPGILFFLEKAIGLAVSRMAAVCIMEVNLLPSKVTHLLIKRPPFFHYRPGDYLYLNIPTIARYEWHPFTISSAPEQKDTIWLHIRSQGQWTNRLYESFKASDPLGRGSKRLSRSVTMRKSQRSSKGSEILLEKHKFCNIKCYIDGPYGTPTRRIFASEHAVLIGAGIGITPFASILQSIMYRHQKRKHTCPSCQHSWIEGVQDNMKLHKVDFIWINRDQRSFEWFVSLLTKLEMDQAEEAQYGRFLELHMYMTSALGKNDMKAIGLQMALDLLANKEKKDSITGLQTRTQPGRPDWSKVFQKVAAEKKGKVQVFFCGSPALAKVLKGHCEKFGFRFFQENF

Consider `O=C1c2ccccc2[C@](Cc2ccccc2I)(C(=O)NCC(F)(F)F)[C@H](c2ccc(CO)cc2)N1Cc1ccccc1`, for which the composite z-score in experiment [1] is -0.134; in experiment [6], 1; in experiment [7], 0.098; in [8], -0.661; in experiment [9], 0.341; in experiment [10], 0.46. The composite z-score in [12] was -0.229. Moreover, the z-score in [2] is -0.396 (inactive); in [3], 0.144 (inactive); in experiment [4], 0.272 (inactive); in experiment [5], 2.76 (inactive); in experiment [11], 0.131 (inactive); in experiment [13], 2.39 (inactive). Further, the z-score in experiment [14] was 0.111 (inactive); in [15] it was 0.369 (inactive); in experiment [16], 0.278 (inactive); in experiment [17] it was -0.261; in [18], 0.738 (inactive); in experiment [19] it was -0.16 (inactive). Moreover, the z-score in experiment [20] amounted to 1.14.

Consider `COC(=O)[C@]1(Cc2ccccc2N=[N+]=[N-])N=C(c2ccc(OCCCO)cc2)O[C@@H]1c1ccccc1`, for which the composite z-score in experiment [1] was 0.0416; in [6], -0.189; in [7], 0.125; in experiment [8], -0.53; in [9], -0.23; in [10], -0.148. Moreover, the composite z-score in [12] was -0.111. Moreover, the z-score in experiment [2] is -5.29 (inactive); in experiment [3], -0.566 (inactive); in experiment [4], 2.59 (inactive); in experiment [5], 15.8 (active); in experiment [11], 0.738 (inactive); in [13], 28.2 (active). For the same molecule, the z-score in experiment [14] is 27.2 (active); in [15] it was 1.06 (inactive); in experiment [16], 7.41 (inactive); in [17], 0.777; in experiment [18], -1.49 (inactive); in experiment [19], -0.013 (inactive). For the same molecule, the z-score in [20] was -1.12.

For `COC(=O)c1c(CC[C@@H](CO)NC(=O)N[C@@H](C)Cn2cc(C3(O)CCCC3)nn2)oc(C(C)=O)c1C(=O)OC`, the composite z-score in experiment [1] was -0.22; in experiment [6], 0.0648; in experiment [7], 0.117; in experiment [8], 0.862; in experiment [9] it was 0.277; in [10], 2.16. In [12], this molecule returned a composite z-score of 0.0561. The z-score was -2.75 (inactive) in experiment [2]; -0.0355 (inactive) in experiment [3]; 0.861 (inactive) in experiment [4]; -0.144 (inactive) in [5]; -0.274 (inactive) in experiment [11]; 1.88 (inactive) in experiment [13]. The z-score in experiment [14] was -0.8 (inactive); in experiment [15] it was 0.816 (inactive); in experiment [16] it was -1.45 (inactive); in experiment [17], 2.2; in experiment [18] it was -2.54 (inactive); in experiment [19] it was -1.84 (inactive). The z-score in experiment [20] is -2.35.

For the molecule `O=C1O[C@H](c2ccccc2)[C@H](c2ccccc2)N2[C@H]1[C@@H](C(=O)N1CCCCCCC1)[C@]1(C(=O)Nc3ccc(C#CCCO)cc31)[C@H]2c1ccc(OCCO)cc1`, the composite z-score was found to be 2.02 in experiment [1]; 4.02 in experiment [6]; 1.82 in [7]; 3.41 in [8]; 3.46 in experiment [9]; 2.35 in experiment [10]. Besides, the composite z-score in experiment [12] turned out to be 3.09. In addition, the z-score is -2.18 (inactive) in experiment [2]; 0.278 (inactive) in experiment [3]; -1.42 (inactive) in experiment [4]; -0.757 (inactive) in [5]; 0.543 (inactive) in experiment [11]; 10.3 (active) in [13]. The z-score in experiment [14] is 2.04 (inactive); in [15] it was 1.21 (inactive); in experiment [16], 1.02 (inactive); in experiment [17] it was 0.456; in experiment [18], 1.11 (inactive); in experiment [19], 0.597 (inactive). In addition, the z-score in experiment [20] came out at 1.25.

These data come from PubChem BioAssay.
